In ChEMBL document CHEMBL3988442, “University of Dundee, Small-Polar-MMV Screening Library” (2021):
For some assays here: Results with a measured potency or affinity are listed apart.

How the values were obtained:
Parameters in all cases: scale not given: direction of the effect not stated beside the values
[1] = target: Protein translocase subunit SecA (Escherichia coli (strain K12)) (UniProt P10408); assay: Assay to Identify E. coli SecA ATPase Inhibitors; type: functional; details: 30 µM
[2] = target: T1, Ubiquitin-activating enzyme e1, putative (Leishmania donovani (strain BPK282A1)) (UniProt E9BSI1); assay: Leishmania donovani Ubiquitin Activating Enzyme (LdE1); type: functional; details: 30 µM
T1 sequence (whole entry): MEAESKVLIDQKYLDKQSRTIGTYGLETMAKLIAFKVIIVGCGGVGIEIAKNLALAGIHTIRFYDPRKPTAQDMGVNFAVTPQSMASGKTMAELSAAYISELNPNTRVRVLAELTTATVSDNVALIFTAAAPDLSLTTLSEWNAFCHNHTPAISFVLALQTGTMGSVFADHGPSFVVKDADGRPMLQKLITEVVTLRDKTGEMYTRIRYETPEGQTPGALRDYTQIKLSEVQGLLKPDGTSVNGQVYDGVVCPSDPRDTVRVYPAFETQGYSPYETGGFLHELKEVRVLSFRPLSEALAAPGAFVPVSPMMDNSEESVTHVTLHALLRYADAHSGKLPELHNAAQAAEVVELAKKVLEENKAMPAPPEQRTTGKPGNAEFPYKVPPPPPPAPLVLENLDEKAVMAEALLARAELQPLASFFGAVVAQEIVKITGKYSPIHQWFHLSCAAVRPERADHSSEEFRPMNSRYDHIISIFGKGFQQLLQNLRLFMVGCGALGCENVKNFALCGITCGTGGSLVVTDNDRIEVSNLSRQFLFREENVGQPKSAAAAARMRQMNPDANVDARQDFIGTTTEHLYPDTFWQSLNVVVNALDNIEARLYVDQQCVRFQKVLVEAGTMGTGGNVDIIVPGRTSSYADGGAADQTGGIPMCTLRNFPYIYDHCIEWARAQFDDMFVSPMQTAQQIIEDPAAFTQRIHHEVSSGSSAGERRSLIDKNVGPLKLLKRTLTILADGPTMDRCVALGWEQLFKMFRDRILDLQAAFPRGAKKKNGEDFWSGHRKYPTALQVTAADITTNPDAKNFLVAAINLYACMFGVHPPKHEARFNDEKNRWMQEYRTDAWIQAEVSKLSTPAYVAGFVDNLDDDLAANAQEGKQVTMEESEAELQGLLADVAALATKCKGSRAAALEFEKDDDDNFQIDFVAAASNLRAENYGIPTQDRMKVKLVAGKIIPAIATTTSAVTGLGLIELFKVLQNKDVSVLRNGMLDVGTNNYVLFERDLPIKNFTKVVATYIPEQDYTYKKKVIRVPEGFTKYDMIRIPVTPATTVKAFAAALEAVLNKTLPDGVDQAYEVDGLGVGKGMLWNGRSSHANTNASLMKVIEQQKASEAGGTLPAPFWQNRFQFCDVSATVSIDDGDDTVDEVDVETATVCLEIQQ

[3] = target: Sialic acid-binding Ig-like lectin 9 (Homo sapiens) (UniProt Q9Y336); assay: Hs-Siglec9 ALPHAscreen SOP 20170721; details: 10 µM
[4] = test system: Trypanosoma cruzi; assay: Trypanosoma cruzi phosphomannomutase and mannose-1-phosphate guanylyltransferase assay; type: functional; details: 10 µM
[5] = target: T2, Arginase-2, mitochondrial (Homo sapiens) (UniProt P78540); assay: in vitro enzyme assay to detect the production of urea directly proportional to the activity of Arginase II; type: functional; details: 33.3 µM; note: in the data most compounds retested in dose-response had high values
T2 sequence (whole entry): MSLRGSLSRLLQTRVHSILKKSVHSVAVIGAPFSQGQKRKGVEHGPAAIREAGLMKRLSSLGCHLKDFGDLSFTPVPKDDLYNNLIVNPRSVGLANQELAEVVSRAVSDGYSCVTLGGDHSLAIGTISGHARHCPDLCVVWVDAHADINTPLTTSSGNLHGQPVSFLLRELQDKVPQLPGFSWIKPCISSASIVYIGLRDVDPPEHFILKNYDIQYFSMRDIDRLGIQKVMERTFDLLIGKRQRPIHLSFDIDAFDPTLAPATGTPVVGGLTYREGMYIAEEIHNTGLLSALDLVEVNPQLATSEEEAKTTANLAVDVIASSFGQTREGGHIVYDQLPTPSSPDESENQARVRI

[6] = target: T3, Proteasome subunit beta (Trypanosoma cruzi) (UniProt O96673); assay: Trypanosoma cruzi proteasome chymotrypsin-like activity (TcProtChymo) assay.; note: in the data most compounds retested in dose-response had high values; type: functional; details: 9.37 µM
T3 sequence (whole entry): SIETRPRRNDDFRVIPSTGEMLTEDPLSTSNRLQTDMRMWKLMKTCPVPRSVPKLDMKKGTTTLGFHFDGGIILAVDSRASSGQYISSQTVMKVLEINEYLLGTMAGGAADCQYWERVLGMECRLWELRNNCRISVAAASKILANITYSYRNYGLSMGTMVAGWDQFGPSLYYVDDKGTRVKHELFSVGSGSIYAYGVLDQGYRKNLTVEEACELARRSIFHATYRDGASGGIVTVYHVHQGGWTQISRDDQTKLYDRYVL

[7] = species: Homo sapiens; assay: To identify inhibition of the IFN signalling (Jak-Stat) pathway via expression of an eGFP reporter gene under the control of an IFN-stimulated response element (ISRE) containing MxA promoter.; type: functional; details: 30 µM
[8] = target: T4, Tyrosyl-tRNA synthetase, putative (Trypanosoma cruzi (strain CL Brener)) (UniProt Q4DSP6); assay: Trypanosoma cruzi tyrosyl tRNA synthetase (TcYRS) _High Tyrosine SOP; type: functional; details: 30 µM; note: in the data most compounds retested in dose-response had high values
T4 sequence (whole entry): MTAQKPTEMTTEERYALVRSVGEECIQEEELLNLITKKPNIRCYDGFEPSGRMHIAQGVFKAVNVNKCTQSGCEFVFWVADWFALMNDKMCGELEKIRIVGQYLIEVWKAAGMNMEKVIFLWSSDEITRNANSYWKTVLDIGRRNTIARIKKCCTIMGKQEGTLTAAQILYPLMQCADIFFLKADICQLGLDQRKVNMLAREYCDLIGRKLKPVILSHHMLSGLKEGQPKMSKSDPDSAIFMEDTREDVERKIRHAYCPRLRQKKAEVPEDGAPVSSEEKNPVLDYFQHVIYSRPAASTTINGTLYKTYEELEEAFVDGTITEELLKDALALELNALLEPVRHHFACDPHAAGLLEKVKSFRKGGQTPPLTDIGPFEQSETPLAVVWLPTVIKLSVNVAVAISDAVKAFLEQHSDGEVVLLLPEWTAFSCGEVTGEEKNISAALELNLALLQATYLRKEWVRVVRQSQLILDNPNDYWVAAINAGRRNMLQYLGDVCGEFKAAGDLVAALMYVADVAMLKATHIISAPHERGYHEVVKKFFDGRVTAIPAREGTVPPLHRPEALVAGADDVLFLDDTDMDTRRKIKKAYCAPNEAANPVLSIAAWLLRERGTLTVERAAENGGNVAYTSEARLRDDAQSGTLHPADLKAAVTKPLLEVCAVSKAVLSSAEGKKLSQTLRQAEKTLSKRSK

[9] = target: T4, Tyrosyl-tRNA synthetase, putative (Trypanosoma cruzi (strain CL Brener)); assay: Trypanosoma cruzi tyrosyl tRNA synthetase (TcYRS) SOP; type: functional; details: 30 µM
[10] = target: Chromo domain-containing protein 1 (Saccharomyces cerevisiae (strain ATCC 204508 / S288c) (Baker's yeast)) (UniProt P32657); assay: ScCHD-1 Enzyme Inhibition Assay; type: functional; details: 30 µM; note: in the data most compounds retested in dose-response had high values
Sequence of Chromo domain-containing protein 1 (Saccharomyces cerevisiae (strain ATCC 204508 / S288c) (Baker's yeast)) (P32657 whole entry, the tested form may be a part): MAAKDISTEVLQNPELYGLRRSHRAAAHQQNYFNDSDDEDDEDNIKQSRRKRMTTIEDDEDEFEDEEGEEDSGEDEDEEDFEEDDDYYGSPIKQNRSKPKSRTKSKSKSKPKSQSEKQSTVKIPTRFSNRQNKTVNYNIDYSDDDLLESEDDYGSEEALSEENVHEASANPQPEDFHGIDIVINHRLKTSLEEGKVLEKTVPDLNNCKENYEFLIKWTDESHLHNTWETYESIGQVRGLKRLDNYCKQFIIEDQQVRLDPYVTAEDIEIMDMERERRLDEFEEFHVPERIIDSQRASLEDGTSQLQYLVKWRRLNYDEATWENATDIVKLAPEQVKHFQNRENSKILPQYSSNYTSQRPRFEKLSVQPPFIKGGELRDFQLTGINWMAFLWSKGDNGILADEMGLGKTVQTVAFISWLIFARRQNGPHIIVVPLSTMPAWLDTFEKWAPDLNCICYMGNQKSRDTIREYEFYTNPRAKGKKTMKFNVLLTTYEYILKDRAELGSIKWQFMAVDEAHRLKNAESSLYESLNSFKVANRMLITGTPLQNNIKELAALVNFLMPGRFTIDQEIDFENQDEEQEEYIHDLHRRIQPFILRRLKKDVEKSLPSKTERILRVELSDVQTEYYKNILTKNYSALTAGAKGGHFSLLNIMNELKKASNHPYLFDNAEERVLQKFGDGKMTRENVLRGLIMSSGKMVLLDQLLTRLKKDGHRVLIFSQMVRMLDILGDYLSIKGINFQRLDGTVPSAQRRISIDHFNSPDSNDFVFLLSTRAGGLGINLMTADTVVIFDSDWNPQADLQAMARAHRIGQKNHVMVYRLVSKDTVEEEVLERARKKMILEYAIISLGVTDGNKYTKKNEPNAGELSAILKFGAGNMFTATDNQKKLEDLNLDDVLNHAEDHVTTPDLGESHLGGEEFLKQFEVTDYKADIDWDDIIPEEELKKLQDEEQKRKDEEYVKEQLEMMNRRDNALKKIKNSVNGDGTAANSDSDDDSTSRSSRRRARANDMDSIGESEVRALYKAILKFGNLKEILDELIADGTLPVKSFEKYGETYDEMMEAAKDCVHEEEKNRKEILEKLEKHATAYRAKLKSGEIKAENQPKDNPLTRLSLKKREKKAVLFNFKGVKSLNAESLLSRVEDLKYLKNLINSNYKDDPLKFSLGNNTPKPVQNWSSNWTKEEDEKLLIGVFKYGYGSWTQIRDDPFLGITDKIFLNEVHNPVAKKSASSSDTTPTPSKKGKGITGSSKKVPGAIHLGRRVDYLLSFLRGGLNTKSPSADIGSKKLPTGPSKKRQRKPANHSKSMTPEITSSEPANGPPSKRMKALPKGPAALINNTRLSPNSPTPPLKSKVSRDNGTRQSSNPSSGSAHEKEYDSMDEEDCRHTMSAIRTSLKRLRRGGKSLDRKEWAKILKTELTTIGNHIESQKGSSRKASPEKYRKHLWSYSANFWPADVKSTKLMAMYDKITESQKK

Sequence of Protein translocase subunit SecA (Escherichia coli (strain K12)) (P10408 whole entry): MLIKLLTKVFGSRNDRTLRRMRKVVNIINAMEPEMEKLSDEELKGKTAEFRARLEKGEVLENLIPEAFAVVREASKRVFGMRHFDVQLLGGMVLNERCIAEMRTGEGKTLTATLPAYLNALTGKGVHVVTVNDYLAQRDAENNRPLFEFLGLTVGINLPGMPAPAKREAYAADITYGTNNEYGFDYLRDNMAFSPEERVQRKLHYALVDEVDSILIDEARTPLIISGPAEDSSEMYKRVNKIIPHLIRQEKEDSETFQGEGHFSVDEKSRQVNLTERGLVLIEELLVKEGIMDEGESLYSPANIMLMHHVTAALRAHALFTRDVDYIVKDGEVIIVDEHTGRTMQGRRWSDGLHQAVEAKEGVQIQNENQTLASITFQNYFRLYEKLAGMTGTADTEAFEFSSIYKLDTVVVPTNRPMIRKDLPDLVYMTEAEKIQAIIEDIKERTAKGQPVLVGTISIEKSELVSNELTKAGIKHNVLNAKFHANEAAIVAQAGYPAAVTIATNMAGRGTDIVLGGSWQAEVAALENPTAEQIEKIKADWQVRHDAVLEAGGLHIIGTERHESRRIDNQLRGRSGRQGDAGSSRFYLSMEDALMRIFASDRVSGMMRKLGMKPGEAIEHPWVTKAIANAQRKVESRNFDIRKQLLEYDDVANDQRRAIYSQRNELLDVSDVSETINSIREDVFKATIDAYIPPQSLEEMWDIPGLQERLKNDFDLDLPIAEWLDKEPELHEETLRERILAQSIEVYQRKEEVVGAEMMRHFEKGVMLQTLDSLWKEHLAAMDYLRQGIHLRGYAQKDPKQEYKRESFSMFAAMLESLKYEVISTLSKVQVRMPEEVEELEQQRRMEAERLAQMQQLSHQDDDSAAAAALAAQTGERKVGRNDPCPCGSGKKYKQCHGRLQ
Sequence of Sialic acid-binding Ig-like lectin 9 (Homo sapiens) (Q9Y336 whole entry): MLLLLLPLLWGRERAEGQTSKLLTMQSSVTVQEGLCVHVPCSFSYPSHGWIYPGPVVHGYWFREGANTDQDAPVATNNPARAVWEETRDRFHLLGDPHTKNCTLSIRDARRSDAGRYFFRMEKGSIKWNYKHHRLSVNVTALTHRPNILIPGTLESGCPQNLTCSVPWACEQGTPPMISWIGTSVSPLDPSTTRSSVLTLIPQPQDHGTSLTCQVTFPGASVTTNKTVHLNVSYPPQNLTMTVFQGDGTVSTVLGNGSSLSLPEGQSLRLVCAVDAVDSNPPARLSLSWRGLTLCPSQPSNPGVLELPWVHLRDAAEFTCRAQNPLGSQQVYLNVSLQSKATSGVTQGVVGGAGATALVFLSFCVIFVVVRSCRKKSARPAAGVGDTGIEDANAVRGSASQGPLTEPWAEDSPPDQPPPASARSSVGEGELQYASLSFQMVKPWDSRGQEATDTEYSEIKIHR

Row | SMILES | Percent Effect [1] [%] | Percent Effect [2] [%] | Percent Effect [3] [%] | Percent Effect [4] [%] | Percent Effect [5] [%] | Percent Effect [6] [%] | Percent Effect [7] [%] | Percent Effect [8] [%] | Percent Effect [9] [%] | Percent Effect [10] [%]
1 | NC(=O)c1cc(NC(=O)NCCc2cc(F)cc(F)c2)ccc1F | -0.0438 | 10.4 | 8.44 | 0.56 | -2.66 | 5.26 | -4.36 | 5.88 | 23.5 | -11.6
2 | CC(NC(=O)CCn1cncn1)c1nnc2n1CCCCC2 (stereo not given) | -3.71 | 20.8 | 8.71 | 5.04 | 10.4 | 1.93 | 17.2 | 3.92 | 18.8 | -8.72
3 | Cc1nccn1Cc1nnc(C2CCCN(Cc3cccnc3)C2)n1C (stereo not given) | -4.77 | 16.2 | 4.69 | 5.53 | -6.64 | 12.3 | 5.04 | 9.04 | 14.6 | -2.63
4 | Cc1ccc(C(=O)N2CCC3(CC2)COC(COc2ccccn2)C3)o1 (stereo not given) | -7 | 19.5 | 6.32 | 2.24 | -2.83 | 7.33 | -10.8 | 5.79 | 12.8 | 18.6
5 | Cc1ccccc1OCCC(=O)N1CCCC(n2cncn2)C1 (stereo not given) | -5.79 | 5.13 | 4.87 | 0.657 | 5.33 | 4.52 | 0.995 | 1.44 | 10.8 | -3.4
6 | CC(C)n1ccnc1CN1CCCN(C(=O)c2cccnc2O)CC1 | -4.65 | 15.4 | -20.6 | 5.54 | 1.64 | 14.9 | -7.69 | 10.1 | 22.9 | -5.81
7 | CN1[C@H](CN2CCCC2)C[C@@H]2CN(C(=O)c3cccn3C)CC[C@@H]21 | -1.76 | -1.3 | 1.42 | 0.563 | -0.457 | 0.944 | -0.498 | 10.6 | 12.5 | -6.06
8 | O=C(c1ccc(C(F)(F)F)nc1)N1CCCC(n2cncn2)C1 (stereo not given) | 1.26 | -5.13 | -2.26 | 5.92 | 5.33 | 3.33 | -13.8 | -3.35 | 1.21 | -3.39
9 | Cc1nc(C2CCCN(C(=O)COCc3ccccc3Cl)C2)no1 (stereo not given) | 1.44 | -8 | 4.56 | -1.81 | 6.21 | -7.72 | 10.8 | -1.58 | -5.13 | 3.49
10 | CC1CN(c2ccc(CNC(=O)c3ccn(C)c(=O)c3)cn2)CCO1 (stereo not given) | -4.46 | 16 | 0.777 | 1.61 | 5.32 | 7.72 | 6.29 | 3.68 | 15.4 | -8.09
11 | CN(C)S(=O)(=O)N1CCN(C(=O)c2ccc3ccn(C)c3c2)CC1 | -5.48 | 8.11 | 12 | 5.72 | 8.74 | 13.9 | 5.78 | 2.66 | 9.76 | -5.25
